# According to article PMC7862700, “An all-to-all approach to the identification of sequence-specific readers for epigenetic DNA modifications on cytosine”:
# Columns and labels:
# Test in all cases: DAPPL (digital affinity profiling via proximity ligation, sequencing); 10 mM Tris-HCl pH 7.5, 50 mM NaCl, 1 mM DTT, 4% glycerol, room temperature, 30 min; GST-TFs on glutathione beads, 16-mer random dsDNA library, 0.1% formaldehyde crosslink after washing; high values mean tight binding
# FLI1 = target: T1, FLI1 (Homo sapiens, UniProt Q01543 1-452); details: protein: recombinant; tags: N-terminal GST; dsDNA, one strand shown
# T1 sequence: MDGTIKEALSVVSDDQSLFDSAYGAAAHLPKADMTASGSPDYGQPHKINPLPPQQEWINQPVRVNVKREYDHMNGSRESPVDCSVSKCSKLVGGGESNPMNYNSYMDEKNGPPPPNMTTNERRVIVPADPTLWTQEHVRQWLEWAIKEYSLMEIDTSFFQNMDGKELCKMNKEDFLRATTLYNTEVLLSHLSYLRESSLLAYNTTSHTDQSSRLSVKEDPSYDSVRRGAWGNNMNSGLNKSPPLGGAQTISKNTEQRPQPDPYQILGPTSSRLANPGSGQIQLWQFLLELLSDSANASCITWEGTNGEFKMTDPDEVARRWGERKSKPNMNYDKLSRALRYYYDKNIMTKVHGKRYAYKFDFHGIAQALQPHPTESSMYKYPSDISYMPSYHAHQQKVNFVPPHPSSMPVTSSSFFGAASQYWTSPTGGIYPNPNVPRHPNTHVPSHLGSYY
# How it was run: (§1)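 Human transcription factors fused to GST were expressed in yeast, captured on glutathione beads, given DNA barcodes and pooled with a GST-only negative control. Pools were incubated with 200 nmole of a 16-mer random double-stranded DNA library in Tris/NaCl/DTT/glycerol buffer at room temperature for 30 min. They were then washed, crosslinked with 0.1% formaldehyde, proximity-ligated (BsaI/T4 ligase, 1 h, 37 °C), PCR-amplified and sequenced on an Illumina NextSeq500. Binding signal is each 6-mer's read frequency for a factor divided by its frequency for the GST control.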
# ELK1 = target: T2, ELK1 (Homo sapiens, UniProt P19419 1-428); details: protein: recombinant; tags: N-terminal GST; dsDNA, one strand shown
# T2 sequence: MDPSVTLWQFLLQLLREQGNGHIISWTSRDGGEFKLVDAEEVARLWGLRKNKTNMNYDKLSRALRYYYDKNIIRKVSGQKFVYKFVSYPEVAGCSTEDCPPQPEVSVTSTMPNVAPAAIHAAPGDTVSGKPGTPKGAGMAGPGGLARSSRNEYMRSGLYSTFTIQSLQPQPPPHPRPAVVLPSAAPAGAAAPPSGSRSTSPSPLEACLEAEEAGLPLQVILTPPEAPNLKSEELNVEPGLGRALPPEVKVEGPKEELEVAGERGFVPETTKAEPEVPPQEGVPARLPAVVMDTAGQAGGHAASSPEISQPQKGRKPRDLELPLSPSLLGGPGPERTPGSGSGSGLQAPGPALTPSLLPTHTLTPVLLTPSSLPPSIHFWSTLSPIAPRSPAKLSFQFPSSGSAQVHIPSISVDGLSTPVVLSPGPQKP
# How it was run: as §1
# GABPA = target: T3, GABPA (Homo sapiens, UniProt Q06546 1-454); details: protein: recombinant; tags: N-terminal GST; dsDNA, one strand shown
# T3 sequence: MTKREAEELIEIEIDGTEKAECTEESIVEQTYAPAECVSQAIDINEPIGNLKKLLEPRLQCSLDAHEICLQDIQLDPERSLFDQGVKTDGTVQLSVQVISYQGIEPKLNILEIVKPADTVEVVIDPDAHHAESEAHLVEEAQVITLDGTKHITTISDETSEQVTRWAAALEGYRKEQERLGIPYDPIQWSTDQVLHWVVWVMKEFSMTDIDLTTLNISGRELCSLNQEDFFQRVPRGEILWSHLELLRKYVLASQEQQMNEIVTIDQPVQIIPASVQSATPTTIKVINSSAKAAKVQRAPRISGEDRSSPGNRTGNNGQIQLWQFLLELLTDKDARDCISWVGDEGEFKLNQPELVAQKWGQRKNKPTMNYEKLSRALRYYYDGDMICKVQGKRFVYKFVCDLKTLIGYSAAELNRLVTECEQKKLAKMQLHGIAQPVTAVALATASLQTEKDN
# How it was run: as §1
# ERG = target: T4, ERG (Homo sapiens, UniProt P11308 1-479); details: protein: recombinant; tags: N-terminal GST; dsDNA, one strand shown
# T4 sequence: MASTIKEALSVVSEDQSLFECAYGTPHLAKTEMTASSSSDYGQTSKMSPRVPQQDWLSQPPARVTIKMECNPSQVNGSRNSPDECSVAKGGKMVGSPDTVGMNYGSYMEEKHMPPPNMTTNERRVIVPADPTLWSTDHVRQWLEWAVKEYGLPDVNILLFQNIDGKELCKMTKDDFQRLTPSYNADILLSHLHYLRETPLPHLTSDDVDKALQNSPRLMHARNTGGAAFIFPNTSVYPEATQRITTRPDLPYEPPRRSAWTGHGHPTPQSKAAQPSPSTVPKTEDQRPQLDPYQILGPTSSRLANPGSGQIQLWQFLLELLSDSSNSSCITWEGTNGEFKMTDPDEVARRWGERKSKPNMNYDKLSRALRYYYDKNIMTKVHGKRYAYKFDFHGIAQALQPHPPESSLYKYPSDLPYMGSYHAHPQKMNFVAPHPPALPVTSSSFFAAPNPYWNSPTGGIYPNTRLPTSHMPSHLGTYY
# How it was run: as §1
# ELF1 = ELF1 (Homo sapiens, UniProt P32519 1-619); details: protein: recombinant; tags: N-terminal GST; dsDNA, one strand shown
# How it was run: as §1
# EHF = target: T5, EHF (Homo sapiens, UniProt Q9NZC4 1-300); details: protein: recombinant; tags: N-terminal GST; dsDNA, one strand shown
# T5 sequence: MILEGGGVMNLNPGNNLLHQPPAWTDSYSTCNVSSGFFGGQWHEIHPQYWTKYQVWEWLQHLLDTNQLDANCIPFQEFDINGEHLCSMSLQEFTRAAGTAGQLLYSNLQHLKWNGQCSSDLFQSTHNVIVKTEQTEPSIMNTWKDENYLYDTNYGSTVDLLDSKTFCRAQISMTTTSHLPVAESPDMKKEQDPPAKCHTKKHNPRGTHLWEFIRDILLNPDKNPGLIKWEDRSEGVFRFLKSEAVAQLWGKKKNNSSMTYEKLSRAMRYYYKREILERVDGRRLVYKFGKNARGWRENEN
# How it was run: as §1
# SPI1 = SPI1 (Homo sapiens, UniProt P17947 1-270); details: protein: recombinant; tags: N-terminal GST; dsDNA, one strand shown
# How it was run: as §1
# SPIB = SPIB (Homo sapiens, UniProt Q01892 1-262); details: protein: recombinant; tags: N-terminal GST; dsDNA, one strand shown
# How it was run: as §1
# ELK3 = target: T6, ELK3 (Homo sapiens, UniProt P41970 1-407); details: protein: recombinant; tags: N-terminal GST; dsDNA, one strand shown
# T6 sequence: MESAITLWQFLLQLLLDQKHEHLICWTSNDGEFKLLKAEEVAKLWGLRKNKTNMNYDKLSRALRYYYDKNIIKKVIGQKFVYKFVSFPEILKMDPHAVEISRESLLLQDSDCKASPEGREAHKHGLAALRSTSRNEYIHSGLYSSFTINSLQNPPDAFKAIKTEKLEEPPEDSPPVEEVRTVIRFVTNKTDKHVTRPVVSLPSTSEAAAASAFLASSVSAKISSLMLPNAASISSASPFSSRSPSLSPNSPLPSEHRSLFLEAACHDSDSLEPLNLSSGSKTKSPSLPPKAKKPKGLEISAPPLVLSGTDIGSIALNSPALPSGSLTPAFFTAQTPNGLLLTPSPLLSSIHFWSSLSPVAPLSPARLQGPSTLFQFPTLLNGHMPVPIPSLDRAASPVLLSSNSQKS
# How it was run: as §1
# FEV = target: T7, FEV (Homo sapiens, UniProt Q99581 1-238); details: protein: recombinant; tags: N-terminal GST; dsDNA, one strand shown
# T7 sequence: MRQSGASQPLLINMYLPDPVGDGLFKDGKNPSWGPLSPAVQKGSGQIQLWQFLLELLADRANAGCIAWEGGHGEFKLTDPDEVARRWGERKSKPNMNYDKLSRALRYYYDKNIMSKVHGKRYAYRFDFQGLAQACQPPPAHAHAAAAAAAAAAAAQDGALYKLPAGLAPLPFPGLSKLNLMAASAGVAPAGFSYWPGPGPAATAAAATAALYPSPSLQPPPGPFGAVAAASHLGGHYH
# How it was run: as §1
# ETV5 = ETV5 (Homo sapiens, UniProt P41161 1-510); details: protein: recombinant; tags: N-terminal GST; dsDNA, one strand shown
# How it was run: as §1
# HSF1 = HSF1 (Homo sapiens, UniProt Q00613 1-529); details: protein: recombinant; tags: N-terminal GST; chain copies: 3; dsDNA, one strand shown
# How it was run: as §1
# SPIC = target: T8, SPIC (Homo sapiens, UniProt Q8N5J4 1-248); details: protein: recombinant; tags: N-terminal GST; dsDNA, one strand shown
# T8 sequence: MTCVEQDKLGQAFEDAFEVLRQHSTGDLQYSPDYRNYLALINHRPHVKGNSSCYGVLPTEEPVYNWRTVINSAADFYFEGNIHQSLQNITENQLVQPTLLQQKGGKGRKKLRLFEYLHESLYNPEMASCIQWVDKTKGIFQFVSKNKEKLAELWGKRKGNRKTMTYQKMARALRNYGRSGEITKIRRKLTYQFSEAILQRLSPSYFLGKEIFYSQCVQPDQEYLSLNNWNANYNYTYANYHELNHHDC
# How it was run: as §1
# ELF4 = ELF4 (Homo sapiens, UniProt Q99607 1-663); details: protein: recombinant; tags: N-terminal GST; dsDNA, one strand shown
# How it was run: as §1
# ELK4 = target: T9, ELK4 (Homo sapiens, UniProt P28324-2 1-405); details: protein: recombinant; tags: N-terminal GST; dsDNA, one strand shown
# T9 sequence: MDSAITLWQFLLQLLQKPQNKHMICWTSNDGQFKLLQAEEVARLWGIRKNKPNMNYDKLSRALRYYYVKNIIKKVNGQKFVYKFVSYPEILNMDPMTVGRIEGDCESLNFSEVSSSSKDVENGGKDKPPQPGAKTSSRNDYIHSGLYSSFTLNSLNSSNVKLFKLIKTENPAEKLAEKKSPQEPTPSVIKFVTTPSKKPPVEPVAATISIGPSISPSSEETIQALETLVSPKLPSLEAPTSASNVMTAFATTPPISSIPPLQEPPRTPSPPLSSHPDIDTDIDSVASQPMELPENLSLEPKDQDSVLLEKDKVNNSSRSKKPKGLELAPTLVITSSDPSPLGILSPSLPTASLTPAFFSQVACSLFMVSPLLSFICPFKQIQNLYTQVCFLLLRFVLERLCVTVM
# How it was run: as §1
# ETV2 = target: T10, ETV2 (Homo sapiens, UniProt O00321 1-342); details: protein: recombinant; tags: N-terminal GST; dsDNA, one strand shown
# T10 sequence: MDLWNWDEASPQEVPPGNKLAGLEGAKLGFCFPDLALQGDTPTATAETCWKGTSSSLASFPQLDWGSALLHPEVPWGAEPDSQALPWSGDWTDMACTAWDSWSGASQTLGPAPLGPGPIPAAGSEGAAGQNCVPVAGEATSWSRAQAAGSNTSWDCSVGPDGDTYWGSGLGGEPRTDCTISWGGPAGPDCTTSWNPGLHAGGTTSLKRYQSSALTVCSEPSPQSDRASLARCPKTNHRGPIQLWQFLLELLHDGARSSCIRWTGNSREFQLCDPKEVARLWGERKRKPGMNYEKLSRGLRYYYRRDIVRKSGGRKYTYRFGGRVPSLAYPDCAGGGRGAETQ
# How it was run: as §1
# ELF3 = target: T11, ELF3 (Homo sapiens, UniProt P78545 1-371); details: protein: recombinant; tags: N-terminal GST; dsDNA, one strand shown
# T11 sequence: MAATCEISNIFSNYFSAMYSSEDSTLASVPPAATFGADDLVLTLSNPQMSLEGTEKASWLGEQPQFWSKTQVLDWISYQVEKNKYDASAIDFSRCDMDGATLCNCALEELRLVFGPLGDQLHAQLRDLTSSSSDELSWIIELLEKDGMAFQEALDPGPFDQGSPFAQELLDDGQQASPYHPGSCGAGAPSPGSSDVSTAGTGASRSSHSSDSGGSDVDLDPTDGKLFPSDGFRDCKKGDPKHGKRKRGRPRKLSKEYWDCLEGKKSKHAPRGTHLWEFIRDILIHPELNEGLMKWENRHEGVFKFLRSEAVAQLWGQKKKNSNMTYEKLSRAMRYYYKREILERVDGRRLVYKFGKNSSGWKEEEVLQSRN
# How it was run: as §1
# CRX = CRX (Homo sapiens, UniProt O43186 1-299); details: protein: recombinant; tags: N-terminal GST; dsDNA, one strand shown
# How it was run: as §1
# ETV1 = ETV1 (Homo sapiens, UniProt P50549 1-477); details: protein: recombinant; tags: N-terminal GST; dsDNA, one strand shown
# How it was run: as §1
# ELF4, sequence (Q99607 whole entry): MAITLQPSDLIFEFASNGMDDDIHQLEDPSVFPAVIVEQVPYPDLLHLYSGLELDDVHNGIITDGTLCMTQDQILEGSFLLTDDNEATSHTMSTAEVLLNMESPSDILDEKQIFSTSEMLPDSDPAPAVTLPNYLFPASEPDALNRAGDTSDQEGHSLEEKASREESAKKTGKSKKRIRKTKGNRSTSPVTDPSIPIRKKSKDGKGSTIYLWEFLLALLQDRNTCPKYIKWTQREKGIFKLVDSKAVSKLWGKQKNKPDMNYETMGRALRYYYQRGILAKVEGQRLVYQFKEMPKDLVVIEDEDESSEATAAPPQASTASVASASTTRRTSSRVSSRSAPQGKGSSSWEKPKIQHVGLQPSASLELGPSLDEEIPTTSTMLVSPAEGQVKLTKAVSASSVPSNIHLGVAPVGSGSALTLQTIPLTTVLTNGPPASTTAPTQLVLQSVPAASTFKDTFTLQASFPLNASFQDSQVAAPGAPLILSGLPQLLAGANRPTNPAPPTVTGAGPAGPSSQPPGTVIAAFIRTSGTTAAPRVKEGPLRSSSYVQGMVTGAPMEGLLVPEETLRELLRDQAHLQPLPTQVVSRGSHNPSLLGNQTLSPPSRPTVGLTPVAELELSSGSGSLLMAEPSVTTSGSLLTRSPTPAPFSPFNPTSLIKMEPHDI
# ETV5, sequence (P41161 whole entry): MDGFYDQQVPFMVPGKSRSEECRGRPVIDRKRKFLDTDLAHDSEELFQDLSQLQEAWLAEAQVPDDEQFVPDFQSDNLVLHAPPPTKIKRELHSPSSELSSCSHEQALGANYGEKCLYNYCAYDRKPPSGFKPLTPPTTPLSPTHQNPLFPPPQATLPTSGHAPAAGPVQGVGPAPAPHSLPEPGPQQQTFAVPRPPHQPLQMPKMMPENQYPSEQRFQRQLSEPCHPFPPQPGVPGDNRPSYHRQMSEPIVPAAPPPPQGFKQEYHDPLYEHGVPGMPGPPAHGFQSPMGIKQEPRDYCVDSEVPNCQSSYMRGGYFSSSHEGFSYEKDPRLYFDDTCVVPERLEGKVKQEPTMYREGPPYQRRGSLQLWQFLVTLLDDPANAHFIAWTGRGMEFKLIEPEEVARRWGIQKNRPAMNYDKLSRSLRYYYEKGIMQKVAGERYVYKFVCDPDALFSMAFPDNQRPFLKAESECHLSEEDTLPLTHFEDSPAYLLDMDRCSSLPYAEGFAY
# ELF1, sequence (P32519 whole entry): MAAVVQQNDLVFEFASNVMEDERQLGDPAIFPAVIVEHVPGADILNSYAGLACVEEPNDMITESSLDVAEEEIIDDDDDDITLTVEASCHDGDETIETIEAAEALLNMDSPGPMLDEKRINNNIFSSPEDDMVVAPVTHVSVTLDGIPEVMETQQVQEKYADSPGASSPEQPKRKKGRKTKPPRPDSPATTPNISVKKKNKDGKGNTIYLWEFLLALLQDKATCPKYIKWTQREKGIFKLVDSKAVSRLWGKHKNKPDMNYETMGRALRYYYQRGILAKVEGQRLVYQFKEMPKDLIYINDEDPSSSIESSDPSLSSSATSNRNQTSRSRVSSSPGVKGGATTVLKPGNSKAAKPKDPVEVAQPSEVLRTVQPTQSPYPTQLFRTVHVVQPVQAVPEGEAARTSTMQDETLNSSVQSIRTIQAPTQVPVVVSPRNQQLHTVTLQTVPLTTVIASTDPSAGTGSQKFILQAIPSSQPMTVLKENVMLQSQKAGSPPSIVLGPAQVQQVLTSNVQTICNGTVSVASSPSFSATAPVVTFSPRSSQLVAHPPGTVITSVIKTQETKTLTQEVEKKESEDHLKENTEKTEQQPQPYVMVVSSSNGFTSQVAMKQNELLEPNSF
# SPIB, sequence (Q01892 whole entry): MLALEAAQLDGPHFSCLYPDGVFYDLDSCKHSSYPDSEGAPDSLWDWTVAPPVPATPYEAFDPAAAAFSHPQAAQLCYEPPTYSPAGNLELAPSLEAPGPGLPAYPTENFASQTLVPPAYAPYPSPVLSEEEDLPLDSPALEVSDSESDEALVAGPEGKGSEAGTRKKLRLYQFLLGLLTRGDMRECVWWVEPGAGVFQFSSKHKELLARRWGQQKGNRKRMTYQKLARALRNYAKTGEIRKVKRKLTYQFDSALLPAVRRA
# CRX, sequence (O43186 whole entry): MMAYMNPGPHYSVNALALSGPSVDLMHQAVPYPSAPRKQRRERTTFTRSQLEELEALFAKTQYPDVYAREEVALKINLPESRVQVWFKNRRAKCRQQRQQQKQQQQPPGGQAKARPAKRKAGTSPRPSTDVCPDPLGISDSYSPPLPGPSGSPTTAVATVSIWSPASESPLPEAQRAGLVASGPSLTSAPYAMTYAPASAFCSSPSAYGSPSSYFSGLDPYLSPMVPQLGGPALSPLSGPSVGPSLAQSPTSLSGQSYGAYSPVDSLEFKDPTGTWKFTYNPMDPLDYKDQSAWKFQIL
# HSF1, sequence (Q00613 whole entry): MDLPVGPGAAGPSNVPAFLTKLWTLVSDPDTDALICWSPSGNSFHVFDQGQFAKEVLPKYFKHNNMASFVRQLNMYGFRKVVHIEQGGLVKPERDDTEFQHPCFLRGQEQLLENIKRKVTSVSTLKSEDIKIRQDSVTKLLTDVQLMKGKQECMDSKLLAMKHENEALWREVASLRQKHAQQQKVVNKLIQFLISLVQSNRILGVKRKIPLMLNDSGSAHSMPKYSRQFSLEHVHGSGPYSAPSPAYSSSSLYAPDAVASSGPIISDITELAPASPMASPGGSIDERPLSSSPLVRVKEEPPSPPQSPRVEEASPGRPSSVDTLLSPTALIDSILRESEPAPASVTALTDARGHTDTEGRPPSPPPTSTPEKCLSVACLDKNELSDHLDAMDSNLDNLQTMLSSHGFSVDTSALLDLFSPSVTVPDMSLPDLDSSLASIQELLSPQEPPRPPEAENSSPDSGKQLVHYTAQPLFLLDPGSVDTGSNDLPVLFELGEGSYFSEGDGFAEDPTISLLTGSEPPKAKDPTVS
# ETV1, sequence (P50549 whole entry): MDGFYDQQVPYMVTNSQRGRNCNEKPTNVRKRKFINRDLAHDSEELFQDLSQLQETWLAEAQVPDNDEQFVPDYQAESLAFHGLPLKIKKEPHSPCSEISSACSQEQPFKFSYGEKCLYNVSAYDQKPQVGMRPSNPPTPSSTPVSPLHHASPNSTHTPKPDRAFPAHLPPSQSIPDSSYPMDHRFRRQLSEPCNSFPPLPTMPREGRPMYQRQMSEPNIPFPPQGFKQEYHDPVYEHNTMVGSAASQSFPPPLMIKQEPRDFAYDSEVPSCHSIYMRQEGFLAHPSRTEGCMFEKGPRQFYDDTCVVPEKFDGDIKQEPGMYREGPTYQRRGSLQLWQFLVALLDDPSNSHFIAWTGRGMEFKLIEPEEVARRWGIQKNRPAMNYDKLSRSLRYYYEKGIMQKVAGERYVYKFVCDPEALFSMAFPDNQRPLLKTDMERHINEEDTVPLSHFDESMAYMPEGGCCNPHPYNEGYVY
sequence,measurement,setting,value
ACGCTT,binding signal,FLI1,"1.4 fold enrichment (6-mer frequency, TF over GST control)"
same,binding signal,ELK1,"1.34 fold enrichment (6-mer frequency, TF over GST control)"
same,binding signal,GABPA,"1.37 fold enrichment (6-mer frequency, TF over GST control)"
same,binding signal,ERG,"1.33 fold enrichment (6-mer frequency, TF over GST control)"
same,binding signal,ELF1,"1.37 fold enrichment (6-mer frequency, TF over GST control)"
same,binding signal,EHF,"1.35 fold enrichment (6-mer frequency, TF over GST control)"
same,binding signal,SPI1,"1.23 fold enrichment (6-mer frequency, TF over GST control)"
same,binding signal,SPIB,"1.5 fold enrichment (6-mer frequency, TF over GST control)"
same,binding signal,ELK3,"1.44 fold enrichment (6-mer frequency, TF over GST control)"
same,binding signal,FEV,"1.4 fold enrichment (6-mer frequency, TF over GST control)"
same,binding signal,ETV5,"1.41 fold enrichment (6-mer frequency, TF over GST control)"
same,binding signal,HSF1,"1.22 fold enrichment (6-mer frequency, TF over GST control)"
same,binding signal,SPIC,"1.32 fold enrichment (6-mer frequency, TF over GST control)"
same,binding signal,ELF4,"1.43 fold enrichment (6-mer frequency, TF over GST control)"
same,binding signal,ELK4,"1.23 fold enrichment (6-mer frequency, TF over GST control)"
same,binding signal,ETV2,"1.28 fold enrichment (6-mer frequency, TF over GST control)"
same,binding signal,ELF3,"1.55 fold enrichment (6-mer frequency, TF over GST control)"
same,binding signal,CRX,"1.36 fold enrichment (6-mer frequency, TF over GST control)"
same,binding signal,ETV1,"1.39 fold enrichment (6-mer frequency, TF over GST control)"
